Screening data as filed in PubChem BioAssay.
PP5 primary: PP5 (human) phosphatase inhibition | inhibition, % at 6.7 µM | P53041 | purified PP5c, OMFP substrate fluorescence | actives 0.18% (n = 320,000);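 active means inhibition above the campaign's mean inhibition across all tested compounds plus 3 SD, cut at about 9.5% in these data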;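 further: 0% = DMSO only and 100% = 100 µM cantharidin control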
CSC inhib: blocks cancer stem cells. cancer stem cell-like cells viability, luminescence. inhibition, % at 7.5 µM. actives 1.1% (n = 300,000). AID 2717; in the data active means inhibition above about 75%; inconclusive means no clear call, values can overlap the other calls; tested in HMLE shEcad cells
SKKanGAS inh: SKKanGAS growth inhibition; actives 1.3% (n = 300,000); AID 1662; inhibition, % at 7.5 µM; S. pyogenes SKKanGAS, kanamycin growth, BacTiter-Glo, 6 h;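 active means mean replicate score, as percent of positive control median, at least 50; inconclusive means mean below 50 but one replicate at or above 50; inactive means mean and every replicate below 50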;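 further: strain carries kanamycin resistance gene driven by streptokinase promoter and grows in 40 µg/ml kanamycin; loss of luminescence reflects streptokinase promoter inhibition or plain growth inhibition; 0% = median of DMSO wells and 100% = positive control at its reference dose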
PP1 counter: blocks human PP1-alpha phosphatase, a PP5 counter-screen. P62136. purified PP1alpha, OMFP fluorescence. inhibition, % at 6.7 µM. actives 0.9% (n = 320,000). AID 2235;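 active means inhibition above the mean inhibition of all tested compounds plus 3 SD, computed separately for each screening campaign, cut at about 15% in these data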
Target sequence (P62136 whole entry, looked up): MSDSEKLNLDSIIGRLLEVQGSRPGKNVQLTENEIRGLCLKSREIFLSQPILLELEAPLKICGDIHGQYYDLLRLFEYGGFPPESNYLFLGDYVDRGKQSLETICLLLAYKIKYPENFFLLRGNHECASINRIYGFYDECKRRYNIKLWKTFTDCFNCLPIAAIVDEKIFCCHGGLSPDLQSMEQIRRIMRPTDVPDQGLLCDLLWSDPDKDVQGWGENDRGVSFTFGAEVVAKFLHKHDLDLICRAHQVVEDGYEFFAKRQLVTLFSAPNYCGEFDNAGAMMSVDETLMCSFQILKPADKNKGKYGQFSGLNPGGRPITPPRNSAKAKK
Beta cell apopt: beta cell apoptosis inhibition | INS-1E cytokine-induced death, ATP luminescence, 48 h; percent of positive-control rescue, neutral wells zero | protection from apoptosis, % (test concentration not listed) | actives 0.8% (n = 300,000);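 active means Every replicate reaches about 75%, or at least half do and their mean reaches it too, limit read from the data; inconclusive means At least half of replicates reach the limit but their mean does not; inactive means Under half of replicates reach the limit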;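 further: 0% = cytokine-treated negative control wells and 100% = positive control rescue; higher means more ATP so stronger rescue from cytokine killing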
An asterisk follows results filed as active; u = inconclusive; x = no result shown. Most compounds without a hit are left out; they make up all but 3.1% or so of the library.

SMILES | PP5 primary | CSC inhib | SKKanGAS inh | PP1 counter | Beta cell apopt
N#CC1(NC(=O)COC(=O)c2ccc(-c3ccc(O)cc3)cc2)CCCCC1 | 2 | 8 | x | 16* | 0
COc1ccc(-c2cc(C(=O)Nc3c(C)n(C)n(-c4ccccc4)c3=O)c3ccccc3n2)c(OC)c1 | -1 | -18 | 6 | 1 | 3
COc1cc(NC(=O)C/C(C)=N/NC(=O)C(=O)NCCO)c(OC)cc1Cl | 3 | -24 | 0 | -4 | -3
N/C(CSc1ccc(Cl)cc1)=N\S(=O)(=O)c1ccc(Cl)cc1 | 4 | 16 | 1 | -1 | -2
C/C(=N\NC(=O)c1ccccc1)c1c(C)[nH]n(-c2ccccc2)c1=O | -2 | 58 | 19 | -4 | 14
COc1ccc(C(=O)NNC(=S)NC(=O)c2ccc(Br)o2)cc1OC | 0 | 10 | 66* | -2 | 7
O=C(N/N=C/c1cccnc1)c1ccc(NC(=O)C(c2ccccc2)c2ccccc2)cc1 | 5 | x | -7 | 4 | 110*
O=C(c1ccc(CS(=O)c2cccc(Cl)c2)o1)N1CCCCCC1 (stereo not given) | -2 | -9 | 16 | -1 | -15
CC(C)Cc1nc2oc3c(N4CCN(C)CC4)ncnc3c2c2c1CCCC2 | x | x | 4 | x | x
Cc1ccccc1-c1nnn(Cc2cccc(S(=O)(=O)N3CCOCC3)c2)n1 | 4 | 0 | x | 2 | 2
Cc1ccc(C(=O)CC(=O)c2cc(Cl)ccc2O)cc1 | 3 | x | 126* | 1 | 6
CCc1cccc(C)c1NC(=O)C1CCN(c2nn3c(=O)cc(C)nc3s2)CC1 | 0 | 0 | 9 | -4 | -3
CCOc1ccc2c3c(c(=O)oc2c1OCC)CCCC3 | 1 | -3 | -5 | -2 | x
C=CCNC(=O)CN1CCN(C(c2ccccc2)c2ccccc2)CC1 | 2 | -21 | 1 | 0 | 1
COc1ccc(/C=C(\C#N)c2nc3ccccc3[nH]2)cc1O | x | x | -2 | x | x
CC1=NN(C(N)=S)C(=O)C1N=Nc1c(C)cc(C)cc1C (stereo not given) | 1 | -7 | 51* | 17* | 24
Cc1ccccc1C([O-])=Nc1ccc[n+](-c2nc3ccccc3nc2NS(=O)(=O)c2ccccc2)c1 | 3 | -15 | 17 | 0 | -2
O=C(Nc1cc(Cl)ccc1-n1cncn1)c1ccc([N+](=O)[O-])s1 | 1 | 29 | 16 | 0 | 102*
FC(F)(F)c1cccc(Nc2nc(N3CCCC3)nc(N3CCCC3)n2)c1 | 2 | 9 | 75* | 0 | 1
Cc1nn(CC(O)CN2c3ccccc3Sc3ccccc32)c(C)c1Br (stereo not given) | 1 | 31 | 100* | -1 | -3
COc1cc2oc3ccc(C#Cc4ccc(N)cc4)cc3c(=O)c2cc1OC | -1 | 4 | 78* | 2 | x
COc1ccc(NC(=O)c2cc(-c3cc(C)cc(C)c3O)n[nH]2)cc1Cl | 5 | 99* | 99* | 6 | 14
Cc1ccc(NC(=O)/C=C/c2ccc([N+](=O)[O-])s2)c(C)c1 | -3 | 107* | 5 | -5 | 106*
COc1cc(NS(=O)(=O)c2ccc(NC(C)=O)cc2)nc(OC)n1 | 0 | -19 | 1 | -2 | 4
CCN1C(=O)/C(=C/c2cccs2)SC1=Nc1ccc(OC)cc1 | -1 | 16 | -5 | -1 | 4
SMILES | PP5 primary | CSC inhib | SKKanGAS inh | PP1 counter | Beta cell apopt
Cc1cccc(N2CCN(C(=O)c3ccc4c(c3)NC(=O)C(CSCc3ccc(F)cc3)N4)CC2C)c1 (stereo not given) | 0 | x | 2 | 19* | -6
CCCCCNc1nc(-c2ccccc2)nc(-n2ccnc2)n1 | 1 | -3 | -4 | -4 | 5
CCOC(=O)c1cn(C2CC2)c2c(F)c(F)c(F)cc2c1=O | 0 | x | -20 | 7 | -2
CCC1CSC(Nc2ccc(C(=O)/C=C/c3ccc(Br)cc3)cc2)=N1 (stereo not given) | 4 | 79* | -5 | 15* | 31
CCN1/C(=C/C(C)=O)Sc2ccc(OC)cc21 | 0 | -4 | 1 | -1 | -1
Cn1c2ccccc2c(=O)c2cc(C#Cc3ccccn3)ccc21 | 1 | 82* | 31 | 5 | -3
CCc1c(C)sc(NC(=S)N2CCN(CC)CC2)c1C(=O)OC | 0 | 53 | 28 | 3 | -4
CN(c1ccccc1)c1nc(-n2ccnc2)nc(-n2ccnc2)n1 | 2 | 1 | 7 | 2 | -2
CCC(C)c1ccc(NC(=O)c2cccnc2)cc1 (stereo not given) | 0 | -6 | -9 | -2 | 12
O=C(CCCCCN1C(=O)c2ccccc2C1=O)Nc1ccccc1 | 0 | -19 | 1 | -2 | 3
Cc1nn(-c2ccc(F)cc2)c2nc(N)c(C#N)c(-c3ccc(O)c(O)c3)c12 | x | 31 | 39 | x | -2
N#C/C(=C/c1ccc(CNC(=O)C(=O)Nc2cc(Cl)cc(Cl)c2)o1)C(=O)NCc1cccnc1 | 1 | 52 | 1 | -6 | 9
O=C(N/N=C/c1cc([N+](=O)[O-])ccc1O)c1ccc2c(c1)OCCO2 | -1 | 11 | 70* | 3 | 105*
Cn1c(CNC(=O)CNC(=O)c2ccc(F)cc2)cc(=O)n(C)c1=O | 0 | 10 | 56* | -2 | -2
CCn1cc(C(=O)N2CCCC(C(=O)c3ccc4ccccc4c3)C2)cn1 (stereo not given) | 0 | -12 | -1 | -4 | -3
C/C(=N\NC(=O)COc1ccccc1-c1ccccc1)c1cccnc1 | 2 | -10 | 4 | 1 | -1
Cc1cc2nc(-c3ccc[nH]c3=O)[nH]c2cc1C | 0 | 64 | 35 | 2 | 78*
O=C(NC(=S)N1CCCCC1c1cccnc1)c1ccc(F)cc1 (stereo not given) | 1 | -18 | 99* | -1 | -2
NC(=S)n1[nH]c(-c2ccc([N+](=O)[O-])cc2)c(N=Nc2ccc(O)cc2)c1=O | 1 | 15 | 12 | 17* | x
CCC1=C(OC(=O)N(CC)CC)N2C(=O)OC(=NCCOC)[C@]2(Cc2ccccc2)[C@H]2C1=CC[C@H]1C(=O)N(C)C(=O)[C@H]12 | 2 | -1 | 5 | -3 | -3
O=C(COc1ccc(Cl)cc1Cl)Nc1ccc(-c2ccc(N3CCOCC3)nn2)cc1 | -1 | x | 51* | 4 | 2
O=C(Nc1nn[nH]n1)c1cccc([N+](=O)[O-])c1 | -1 | -15 | 3 | 1 | -3
Cc1cc(C2CCCCC2)n(O)c(=O)c1 | -1 | 105* | x | 0 | 88*
CC(C)(C)c1ccc(OCc2ccc(C(=O)N/N=C/c3ccc([N+](=O)[O-])cc3)o2)cc1 | 1 | -14 | 14 | 1 | 7
CCCCN(C)C(=O)C1CCCN(S(=O)(=O)c2ccc3c(c2)oc(=O)n3C)C1 (stereo not given) | 2 | -4 | -2 | -1 | 4
O=C1C=CC(=O)N1CCNc1ncc(C(F)(F)F)cc1Cl | x | x | 77* | x | x
